# Tested on: Vero E6 infected with SARS-CoV-2
# Test: morphology score (similarity to uninfected cells); higher = more like uninfected cells
# Details: 24 h
row,SMILES,morphology score
1,O=C(CCBr)N1CCN(C(=O)CCBr)CC1 [pipobroman] (10 µM),0.23
2,CCOc1ccc2nc(S(N)(=O)=O)sc2c1 [ethoxzolamide] (10 µM),0.205
3,O=C(Nc1cccc(C(F)(F)F)c1)Nc1ccc(Br)cc1-c1nnn[nH]1 (10 µM),-0.0612
4,C=C(NC(=O)C(=C)NC(=O)c1csc(C2=N[C@@H]3c4csc(n4)[C@H]4NC(=O)c5csc(n5)[C@H]([C@](C)(O)[C@@H](C)O)NC(=O)[C@H]5CSC(=N5)/C(=C/C)NC(=O)[C@H]([C@@H](C)O)NC(=O)c5csc(n5)[C@]3(CC2)NC(=O)[C@H](C)NC(=O)C(=C)NC(=O)[C@H](C)NC(=O)[C@H]([C@@H](C)CC)N[C@@H]2C=Cc3c([C@H](C)O)cc(nc3[C@H]2O)C(=O)O[C@@H]4C)n1)C(N)=O [thiostrepton] (10 µM),0.148
5,CNc1cc2c(Nc3cccc(Br)c3)ncnc2cn1 (10 µM),-0.276
6,CCC(=O)O[C@]1(C(=O)CCl)[C@@H](C)C[C@H]2[C@@H]3C[C@H](F)C4=CC(=O)C=C[C@]4(C)[C@@]3(F)[C@@H](O)C[C@@]21C [halobetasol-propionate] (10 µM),0.0989
7,O=C(Cc1ccc(-c2ccccc2)cc1)Nc1ccccn1 [difenpiramide] (10 µM),0.431
8,CC(C)[C@H](N)C(=O)OCCOCn1cnc2c(=O)nc(N)[nH]c21 [valaciclovir] (10 µM),-0.0293
9,COc1ccc(/C=C\c2cc(OC)c(OC)c(OC)c2)cc1OP(=O)(O)O [fosbretabulin] (0.833333 µM),0.0485
10,Cc1ccc(C(=O)NCCCCCC(=O)Nc2ccccc2N)cc1 (0.833333 µM),-0.0541
11,Cc1cc(C)cc(NC(=O)Cc2ccc(OC(C)(C)C(=O)O)cc2)c1 [efaproxiral] (10 µM),-0.103
12,CC(NCCc1ccc(O)cc1)C(O)c1ccc(O)cc1 (stereo not given) [ritodrine] (10 µM),0.154
13,O=c1[nH]c2ccccc2n1C1CCN(CCOc2ccccc2)CC1 [oxiperomide] (0.833333 µM),-0.0147
14,O=C(O)/C=C/c1ccc(O)c(O)c1 [caffeic-acid] (10 µM),-0.0394
15,CC(=O)c1cnc2ccc(-c3cc(Cl)c(O)c(Cl)c3)nc2c1N[C@H]1CC[C@H](CN(C)C)CC1 (0.833333 µM),0.294
16,OC(CCCN1CCN(c2ncc(F)cn2)CC1)c1ccc(F)cc1 (stereo not given) (10 µM),0.0906
17,C[C@H](CCC(=O)O)[C@H]1CC[C@H]2[C@@H]3[C@@H](O)C[C@@H]4C[C@H](O)CC[C@]4(C)[C@H]3CC[C@]12C [ursodiol] (10 µM),-0.0233
18,Cc1ccc(NC2=CC(=O)c3sc(C)nc3C2=O)cc1 [ryuvidine] (0.833333 µM),0.165
19,CC1CC(OC(=O)C(O)c2ccccc2)CC(C)(C)C1 (stereo not given) [cyclandelate] (10 µM),0.115
20,Nc1nc(N)c(N=O)c(OCC2CCCCC2)n1 (10 µM),0.621

row,SMILES,morphology score
1,COC(=O)CCc1ccc(OCC(O)CNC(C)C)cc1 (stereo not given) [esmolol] (10 µM),-0.00906
2,CO/N=C1\C[C@]2(C[C@@H]3C[C@@H](C/C=C(\C)C[C@@H](C)/C=C/C=C4\CO[C@@H]5[C@H](O)C(C)=C[C@@H](C(=O)O3)[C@]45O)O2)O[C@H](/C(C)=C/C(C)C)[C@H]1C [moxidectin] (10 µM),0.272
3,C=C1/C(=C\C=C2/CCC[C@]3(C)[C@@H]([C@H](C)CCCC(C)(C)O)CC[C@@H]23)C[C@@H](O)C[C@@H]1O [calcitriol] (10 µM),0.098
4,O=C(O)CCCC[C@@H]1SC[C@@H]2NC(=O)N[C@@H]21 [biotin] (10 µM),-0.0202
5,NCc1ccc(S(N)(=O)=O)cc1 [mafenide] (10 µM),0.136
6,Cc1cc(C)c(N)c(C#Cc2cccc(F)c2)n1 (10 µM),0.221
7,CN1CCN2c3c(cccc31)[C@@H]1CN(CCCC(=O)c3ccc(F)cc3)CC[C@@H]12 [lumateperone] (10 µM),0.348
8,COc1cc2c(c(OC)c1OC)-c1c(cc3c(c1OC)OCO3)C[C@H](C)[C@@](C)(O)C2 [schisandrol-B] (10 µM),-0.0659
9,C1CCC(NC2CCCCC2)CC1 [dicyclohexylamine] (10 µM),-0.191
10,NCCCC(O)(P(=O)(O)O)P(=O)(O)O [alendronate] (10 µM),0.102
11,Cc1cc(Nc2ncnc3ccc(-c4ccc(CNCCS(C)(=O)=O)o4)cc23)ccc1Oc1ccn2ncnc2c1 [HER2-Inhibitor-1] (10 µM),0.174
12,CNC(=O)Oc1cccc2ccccc12 [carbaril] (10 µM),0.025
13,C[C@H](CCC(=O)O)[C@H]1CC[C@H]2[C@@H]3C(=O)C[C@@H]4CC(=O)CC[C@]4(C)[C@H]3CC(=O)[C@]12C [dehydrocholate-acid] (10 µM),0.231
14,CN1CCN(Cc2ccc(-c3cnc4[nH]cc(-c5ccc6[nH]ccc6c5)c4c3)cc2)CC1 (0.833333 µM),0.84
15,CCC(=O)OCC(=O)[C@@]1(OC(=O)CC)[C@@H](C)C[C@H]2[C@@H]3CCC4=CC(=O)C=C[C@]4(C)[C@@]3(Cl)[C@@H](O)C[C@@]21C [beclomethasone-dipropionate] (10 µM),0.126
16,CCc1[nH]c(=O)[nH]c1C(=O)c1ccncc1 [piroximone] (10 µM),0.142
17,COc1ccc(OC)c(C(O)C(C)N)c1 (stereo not given) [methoxamine] (10 µM),-0.12
18,COc1cc2c(cc1OC)[C@@]13CCN4CC5=CCO[C@H]6CC(=O)N2[C@H]1[C@H]6[C@H]5C[C@H]43 [brucine] (10 µM),0.0385
19,O=C(Nc1ccc(C(F)(F)F)cn1)N1CCN(c2ncccc2C(F)(F)F)CC1 (10 µM),0.0927
20,Cc1sc2c(c1C)C(c1ccc(Cl)cc1)=N[C@@H](CC(=O)Nc1ccc(O)cc1)c1nnc(C)n1-2 (10 µM),-0.169

# Source: the supplement of paper PMC13380429
